For 40 molecules, inhibition results are on record in ChEMBL document CHEMBL3433997, “St. Jude Leishmania screening dataset” (2016).

The structures appear in SMILES notation.

This test has as its target Glucose transporter (Leishmania mexicana) (UniProt O61059). Nature of the test: ST_JUDE_LEISH: Cytotoxicity at 2uM final concentration against transgenic Leishmania Mexicana promastigotes LmGT2 that are glucose transport deficient and complemented with the L. Mexicana glucose transporter 2. Activity is measured by DNA content using SYBR green in vitro. Format: functional.
As usually defined, the inhibition is the relative decrease from the control value, in per cent. Turning to `CN(Cc1cc(C(F)(F)F)cc(C(F)(F)F)c1)C(=O)C1CNCC1c1ccc(F)cc1` (stereo not given), the inhibition was determined as 3.05%.

Regarding `COc1c(C2CCN(CCCCNC(=O)c3cc(-c4ccc(Cl)cc4)sc3C)CC2)ccc2c1CCCC2`, the inhibition is -2.53%.

For `COc1ccc2[nH]ccc(=NN=Cc3ccc(Cl)cc3)c2c1`, the inhibition was 0.32%.

On to `O=C(Nc1ccc2c(c1)CCC2)c1ccc(CN2CCCN(Cc3cccc(O)c3)CC2)cc1`, for which the inhibition turned out to be 9.95%.

Turning to `CO/C(=C\C=C\c1cc2cc(Cl)c(Cl)cc2[nH]1)C(=O)NCCCN(C)CCN(C)c1ccccc1`, the inhibition stood at 1.47%.

Turning to `O=C(Nc1ccc2c(c1)CCC2)c1cnc(N2CCN(c3ccncc3)CC2)c(Cl)c1`, the inhibition was found to be 37%.

For the molecule `CCN(CC)CCCC(C)Nc1c(-c2ccc(C)cc2)cnc2ccccc12` (stereo not given), the inhibition came out at 8.1%.

In the case of `COc1cc(SC)c(Br)cc1-c1nc2ccncc2[nH]1`, the inhibition came out at 4.52%.

Take `Cc1cccc2nc(-c3ccc(-c4cccc(NCc5cn6cccnc6n5)c4)cc3)[nH]c12`: the inhibition is -2.51%.

Take `CN1CCN(Cc2ccc(-c3ccc4c(Nc5ccc(Oc6ccccn6)cc5)ccnc4c3)o2)CC1`: the inhibition is -1.97%.

Regarding `O=C(Nc1cccc(CN2CCCN(Cc3ccc(O)cc3)CC2)c1)c1ccc(Br)cc1`, the inhibition came out at 3.89%.

On to `Cc1ccc2[nH]c(C)cc(=NN=Cc3cccc(Cl)c3)c2c1`, for which the inhibition came out at 2.31%.

As to `COc1ccc2ncc(F)c(CCN3CCC4(CC3)COC(c3cc5c(cn3)OCCO5)=N4)c2n1`, the inhibition was -0.24%.

Regarding `O=C(NCC1CN(Cc2ccc(N3CCCC3)o2)CCCO1)c1ccc2c(c1)OCO2` (stereo not given), the inhibition amounted to 2.95%.

`Cc1cccc(C(O)CNc2ccnc(Nc3cccc(-c4csc(C)n4)c3)n2)c1` (stereo not given): the inhibition came to 2.54%.

Consider `CCCCOc1cc(CNCCCCCCNCc2cc(OCCCC)cc3ccccc23)c2ccccc2c1`, for which the inhibition is -2.17%.

As to `Cc1[nH]c(C)c(-c2ccc(Oc3ccc(F)cc3)cc2)c(=O)c1Cl`, the inhibition was found to be 3.79%.

With `Cc1cccc(C)c1CNc1nc(N2CCOCC2)cc2c(C)c(C)[nH]c12`, the inhibition was determined as 4.38%.

For the molecule `NCc1cccc(-c2ccc3ccnc(N)c3c2)c1`, the inhibition came to 1.2%.

On to `O=c1cc(NCCCNCc2ccc(Cl)c(Cl)c2)[nH]c2ccc(Cl)cc12`, for which the inhibition was -9.23%.

`N#Cc1cccc(NC(=O)Nc2ccc(-c3ccc(-c4nc5cc(C(F)(F)F)ccc5[nH]4)cc3)cc2)c1`: the inhibition was 4.14%.

With `CN(C)CCNC(=O)c1csc(Nc2ccc(Cl)c(Cl)c2)n1`, the inhibition was 2.28%.

Take `COc1cccc(CN2CCC(C(=O)Nc3ccc(-c4nc5ccccc5[nH]4)cc3)CC2)c1`: the inhibition came to 20.6%.

For `CO/C(=C\C=C\c1cc2cc(Cl)c(Cl)cc2[nH]1)C(=O)NCCCN1CCN(c2cccc(CCO)c2)CC1`, the inhibition is -0.1%.

Turning to `COc1cccc(C(O)CNc2ccnc(Nc3ccc(Cl)cc3)n2)c1` (stereo not given), the inhibition worked out at 1.85%.

Consider `COc1c(I)cc(Cc2cnc(N)nc2N)cc1I`, for which the inhibition amounted to 2.6%.

For the molecule `COc1ccc2nccc([C@@H](O)CN3CCC(NCCc4c[nH]c5ccccc45)CC3)c2c1`, the inhibition came to 7.8%.

As for `CCNc1cc(C(=O)N[C@@H](Cc2ccccc2)[C@H](O)CNC(CC)c2cccc(Cl)c2)cc(N2CCCC2=O)c1` (stereo not given in full), the inhibition worked out at 3.68%.

As to `CCCn1c(Sc2ccc(C#N)c([N+](=O)[O-])c2)nnc1-c1cc(OC)cc(OC)c1`, the inhibition was found to be 1.24%.

`COc1ccc(CNCc2ccc(-c3ccc(-c4nc5cc(F)ccc5[nH]4)cc3)cc2)cc1`: the inhibition is 1.74%.

Take `CC(C)Nc1ccc(Nc2ccnc3cc4ccccc4cc23)cc1`: the inhibition stood at 0.5%.

Turning to `O=C(Nc1cccc(CN2CCCN(Cc3ccc(F)cc3)CC2)c1)c1ccc(Cl)c(Cl)c1`, the inhibition was 0.56%.

For the molecule `COc1cccc(OC)c1CN1CCC(N(C)CCCCCCCCCN2CCC(OC(=O)Nc3ccccc3-c3ccccc3)CC2)CC1`, the inhibition came to 111%.

As to `CCOC(=O)COc1cccc(CNc2ccc3nc(N)nc(N)c3c2)c1`, the inhibition turned out to be 1.48%.

With `CC(C)C[C@H](Nc1ccnc(NCC2CCCCC2)n1)C(=O)Nc1ccccc1`, the inhibition amounted to 3.2%.

As for `COc1cncc(/C=C/c2cncc(C(=O)NCCc3ccc(Cl)cc3Cl)c2)c1`, the inhibition was 3.94%.

Turning to `CC(CN(C)C)C(=O)Nc1ccc(-c2csc(-c3nc4ccccc4[nH]3)c2)cc1` (stereo not given), the inhibition worked out at 3.09%.

As for `O=C(Nc1ccc(CN2CCN(S(=O)(=O)c3ccc(Cl)s3)CC2)cc1)c1cccs1`, the inhibition came out at 5.63%.

`FC(F)(F)c1ccc2[nH]c(-c3ccc(-c4ccc(CNCCN5CCNCC5)cc4)cc3)nc2c1`: the inhibition was -1.25%.

On to `CCOC(=O)c1nc(-c2cccc(F)c2)[nH]c1N`, for which the inhibition was found to be 2.23%.
